IL1B secr inh – qHTS for Inhibitors of Inflammasome Signaling: IL-1-beta AlphaLISA Primary Screen. THP-1 LPS/ATP IL-1B secretion, AlphaLISA, 16 h; hits give low values. hit rate 4.7% among 360,000. AID 743279, 2014. activity change, % at 57.5 µM; in the data active = activity change below about -50%; inconclusive = mostly about -30% to -49%
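THP-1 cells pretreated 1 hr with compounds (up to 57.5 uM final), then stimulated with LPS (250 ng/mL final) plus ATP (1.25 mM final); secreted IL-1B measured by AlphaLISA after 16 hr, decreased signal indicating inhibition.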
TDP1 cell CPT – qHTS for Inhibitors of human tyrosyl-DNA phosphodiesterase 1 (TDP1): qHTS in cells in presence of CPT. chicken DT40 Tdp1-/-;hTDP1 cells + 20 nM CPT, ATP luminescence, 48 h. hit rate 12% among 420,000. Potency, µM (titrated, usually from 46.2 µM), inactives show at the highest dose activity change, negative = growth inhibition, hits mostly inhibitors; also: potency is read from the fitted curve at half-maximal effect; nearly all actives have a fitted effect of over 55% in size
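Chicken DT40 Tdp1-/- cells stably complemented with human TDP1 were seeded at 400 cells/well in medium containing 20 nM camptothecin, exposed to pin-transferred compounds, and grown at 37 °C for at least 48 hr. Viability was read as ATP luminescence.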
TDP1 cell noCPT – qHTS for Inhibitors of human tyrosyl-DNA phosphodiesterase 1 (TDP1): qHTS in cells in absence of CPT; Potency, µM (highest dose often 46.2 µM), inactives show at the highest dose activity change, negative = growth inhibition, actives largely listed as inhibitors; hit rate 15% among 420,000; DT40 Tdp1-/- hTDP1 cells, no CPT, ATP luminescence, 48 h; also: potency is read from the fitted curve at half-maximal effect; nearly all actives have a fitted effect of over 55% in size
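A cellular qHTS used chicken DT40 cells lacking endogenous Tdp1 but carrying stably transfected human TDP1. Compounds were applied without camptothecin, and cell growth kinetics were judged by ATP-dependent luminescence after ≥48 hr.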
ELG1 DNA repair – qHTS screen for small molecules that inhibit ELG1-dependent DNA repair in human embryonic kidney (HEK293T) cells expressing luciferase-tagged ELG1. HEK293T ELG1-luciferase reporter, luminescence, 16 h; DNA damage induced by 5-fluorouridine. Potency, µM (top dose mostly 46.1 µM), inactives show top-dose activity change, negative = inhibition, actives largely listed as inhibitors. hit rate 2.3% among 330,000; also: potency is read from the fitted curve at half-maximal effect; nearly all actives have a fitted effect of over 55% in size
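Cells (2,000 per well) received 5-fluorouridine plus test compound or DMSO and were incubated 16 hr at 37 °C, 5% CO2. Luciferase activity was read by luminescence 30 min after ONE-Glo addition; signal suppression marked inhibition of damage-induced ELG1 function.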
HT1080NT lethal – qHTS for induction of synthetic lethality in tumor cells producing 2HG: qHTS for the HT-1080-NT fibrosarcoma cell line | hit rate 1.6% among 360,000 | HT-1080-NT fibrosarcoma viability, CellTiter-Glo ATP luminescence, 48 h | Potency, µM (top dose mostly 46.1 µM), without a hit: at the top dose activity, negative = less viability, usual class: cytotoxic;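 also: NT is the 2HG producing partner of a matched IDH1 knockdown line; potency is read from the fitted curve at half-maximal effect; 0% = DMSO-treated cells and -100% = media-only wells without cells; nearly all actives have a fitted effect of over 55% in size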
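HT-1080-NT; 750 cells/well; 5% FBS RPMI; 48 h compound, 37 degrees C; CellTiter-Glo luminescence; curve fitting and curve-class assignment.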
HT1080 IDH1KD tx – qHTS for induction of synthetic lethality in tumor cells producing 2HG: qHTS for the HT-1080-IDH1KD cell line; Potency, µM (top dose mostly 46.1 µM), inactives show at the highest dose activity, negative = toxicity, hits mostly cytotoxic; hit rate 2% among 360,000; HT-1080 IDH1 knockdown viability, ATP luminescence, 48 h;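 also: potency is read from the fitted curve at half-maximal effect; 0% = DMSO wells and -100% = cell-free medium wells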
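In this qHTS, HT-1080 cells depleted of IDH1 are exposed for 48 h at 37 °C to compound titrations. Toxicity is scored from CellTiter-Glo luminescence, with DMSO as full viability and medium alone as none.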
Active calls of the source: *; u = inconclusive; x = no result shown; [ ] = dose if it differs, or a comment. Hits are enriched below; roughly 19% of the tested compounds scored in any of these assays. Unless noted, calls follow the shape of the dose curve; as a rule, active = well fitted curve in the direction sought with a large enough effect; inconclusive = small, poorly fitted or top-dose-only effect, or another doubt; inactive = no such curve, though single readings can be large; an effect the other way counts as inactive or inconclusive. Unless noted, % is scaled to controls: 0 for no effect and ±100 for the full control effect.

SMILES	IL1B secr inh	TDP1 cell CPT	TDP1 cell noCPT	ELG1 DNA repair	HT1080NT lethal	HT1080 IDH1KD tx
CCC(=O)Nc1sc2c(c1C(=O)N(C)C)CCCCC2	19	-27%	-17%	3%	3%	0%
CCCCOc1ccc(C(O)C(CN2CCOCC2)c2ccccc2)cc1 (stereo unspecified)	11	-22%	-15%	0%	6%	-9%
O=C(c1ccc(CS(=O)c2ccccc2Cl)o1)N1CCN(C2CCCCC2)CC1 (stereo unspecified)	6	u	u	x	-5%	-26%
COc1c(C)cc(C(O)c2ncc(-c3cccc4ccccc34)[nH]2)cc1C (stereo unspecified)	59	21µM*	18µM*	x	u	u
CC(C)n1c(CSCc2ccc(Cl)cc2Cl)n[nH]c1=S	21	-25%	u	u	-14%	-2%
CCOc1ccc(OCc2ccc(C(=O)NCc3ccncc3)o2)cc1	u	16µM*	-30%	0%	-15%	3%
CNc1cccccc1=S	8	3.3µM*	4.6µM*	9%	0%	10%
COC(=O)Cc1ccc(NC(=S)NCc2cccc(OC)c2)cc1	5	-1%	u	1%	-1%	4%
COc1ccc(-n2nnnc2SCC(=O)Nc2nnc(C)s2)cc1	20	6.3µM*	5.6µM*	2%	0%	1%
CCN(CC)CCCn1c2c(c(SCC(=O)N3CCc4ccccc43)nc1=O)CCC2	-14	19%	-3%	5%	-3%	-16%
COc1cc(CN2CCCC(n3cc(C(=O)N4CCCC4)nn3)C2)cc(OC)c1 (stereo unspecified)	x	-2%	-14%	x	x	x
CCc1ccc(-n2c(=O)c3cccnc3n2CC(=O)Nc2cc(F)ccc2F)cc1	x	2.6µM*	8.2µM*	x	x	x
COc1cc(C)ccc1S(=O)(=O)NC(=O)C1(C)CCN1C(=O)Cc1ccc(Cl)cc1Cl (stereo unspecified)	15	5%	0%	x	10%	15%
Cc1ccc(S(=O)(=O)N2CCCCC2)cc1C(=O)N(CCc1ccccc1)Cc1ccccc1	-14	8.2µM*	10µM*	-18%	-3%	-16%
CC(C)Oc1ccc(C(=O)NC2CCN(Cc3ccccc3)CC2)cc1	-84*	-33%	u	u	0%	-12%
O=C(NCc1ccc2c(c1)OCO2)c1cc2ccccc2oc1=O	26	0%	-14%	u	10%	16%
COc1ccc(CC(=O)NCc2ccccc2)cc1	28	2.6µM*	2.9µM*	-3%	u	8.2µM*
COc1ccc(N2CCN(S(=O)(=O)c3ccc4c(c3)NC(=O)CC(=O)N4)CC2)cc1	33	-29%	3%	6%	1%	-2%
C=CCn1c(O)c2ccc(C(=O)N=NC(=O)COc3ccccc3F)cc2c1O	9	18%	-8%	6%	3%	10%
Cc1cccc(NC(=O)CN2CCN(C(=O)CNC(=O)c3ccc(-c4ccccc4)cc3)CC2)c1C	38	4.6µM*	2.3µM*	x	u	10µM*
CC(C)c1ccc(/C=N/NC(=O)c2ccc(-n3cnnn3)cc2)cc1	-19	u	12µM*	u	u	u
COc1ccc(-c2cccc(NS(=O)(=O)c3cccc([N+](=O)[O-])c3)c2)nn1	10	u	26µM*	1%	-7%	-5%
COc1ccccc1CNc1nc2ccccc2c2nc(-c3cccc(C)c3)nn12	x	-14%	-9%	x	x	x
COc1ccc(-c2cnnc(N/N=C/c3ccc(C)o3)n2)cc1	-19	u	18µM*	4%	6%	-1%
COc1ccc(CCNC(=O)Cn2c(=O)n(-c3ccc(OC)c(OC)c3)c(=O)c3ccccc32)cc1OC	x	-6%	-4%	x	x	x
SMILES	IL1B secr inh	TDP1 cell CPT	TDP1 cell noCPT	ELG1 DNA repair	HT1080NT lethal	HT1080 IDH1KD tx
CN(C)S(=O)(=O)c1cccc(C(=O)Nc2ccc3c(c2)CCC3)c1	-21	16µM*	18µM*	u	-28%	-4%
CNCCCOc1ccc(C)cc1Br	-25	-6%	-14%	u	-11%	-10%
COC(=O)c1cc(CSc2nc3ccc(C)cc3[nH]2)oc1C	-5	16µM*	18µM*	u	-13%	-12%
Cc1ccc(C(OCC(O)CNC(C)c2ccccc2)c2ccccc2)cc1 (stereo unspecified)	-107*	7.3µM*	12µM*	-3%	15µM*	18µM*
O=C(Nc1cc(F)ccc1F)c1cc2nc(-c3ccco3)cc(C(F)(F)Cl)n2n1	x	4%	0%	x	x	x
O=C(COc1ccccc1[N+](=O)[O-])Nc1ccc(-c2nc3ccccc3s2)cc1	x	21µM*	21µM*	x	x	x
Cc1ccc2[nH]cc(C(c3ccccc3)c3ccc(C)s3)c2c1 (stereo unspecified)	x	u	18µM*	x	x	x
Cn1cnnc1SCC(=O)N1CCC(Cc2ccccc2)CC1	-1	u	18µM*	-1%	-5%	-6%
COc1cc(NC(=O)Cc2ccc(S(=O)(=O)N3CCOCC3)s2)c(OC)cc1Cl	12	u	21µM*	u	-4%	-15%
COc1cc(NS(=O)(=O)c2ccc3c(c2)CCN3S(C)(=O)=O)cc(OC)c1	x	18µM*	5.2µM*	x	x	x
CN1CCN(c2ncc3nc(-c4ccccc4)c(=O)n(-c4ccccc4)c3n2)CC1	x	7%	-30%	x	x	x
COc1cc(OC)cc(C(=O)NC(=S)NCc2ccco2)c1	-6	u	u	2%	18µM*	u
COc1cccc(NS(=O)(=O)c2ccc(-c3cc(C)no3)s2)c1	x	u	23µM*	x	x	x
